Screening data deposited in PubChem by several laboratories.
In the library only some 4% were active in any assay of this set; here they are far more common.
ADAM10 inh = ADAM10 inhibition, QFRET primary screen; hit rate 0.62% among 370,000; AID 720582; recombinant ADAM10, EDANS/DABCYL FRET peptide cleavage, 3 h; inhibition, % at 7 µM;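 active = inhibition above a per-campaign cutoff equal to the mean of compounds falling between control-based bounds plus 3 SD, cut at about 20% in these data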
Target sequence (O14672 214-748 limits assumed): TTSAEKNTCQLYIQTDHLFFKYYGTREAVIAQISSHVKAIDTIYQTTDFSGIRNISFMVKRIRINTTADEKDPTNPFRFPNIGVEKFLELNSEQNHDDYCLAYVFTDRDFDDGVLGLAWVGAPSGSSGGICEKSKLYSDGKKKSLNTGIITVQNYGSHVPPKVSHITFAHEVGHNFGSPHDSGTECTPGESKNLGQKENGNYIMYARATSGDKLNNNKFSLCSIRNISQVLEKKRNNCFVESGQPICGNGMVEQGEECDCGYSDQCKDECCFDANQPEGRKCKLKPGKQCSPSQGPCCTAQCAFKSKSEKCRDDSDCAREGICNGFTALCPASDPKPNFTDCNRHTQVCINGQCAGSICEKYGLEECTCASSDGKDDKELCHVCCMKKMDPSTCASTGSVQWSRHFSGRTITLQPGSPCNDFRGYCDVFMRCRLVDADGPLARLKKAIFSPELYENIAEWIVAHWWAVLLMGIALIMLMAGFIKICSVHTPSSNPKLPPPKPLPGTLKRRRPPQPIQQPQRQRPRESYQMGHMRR
NR3A LBD binder = modulators (binders) of human NR3A ligand-binding domain | hit rate 2.5% among 340,000 | Tm shift relative to glycine control, % at 25 µM | NR3A LBD differential scanning fluorimetry, Tm shift; 0% = protein alone, 100% = glycine-bound protein | AID 1259313;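 active = melting temperature shift of at least 10% of the positive control shift, at one fixed dose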
aDG glyco up = increases alpha dystroglycan glycosylation; Pro5-aDG cells, alpha-DG glycosylation AlphaScreen (IIH6); 0% Pro5, 100% B10-LARGE cell signal; hit rate 0.22% among 360,000; activation, % at 10 µM;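 active = activation of at least 8% versus controls, or a plate z-score of at least 8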;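 note: Pro5 are CHO cells carrying HIG-tagged alpha-DG that lacks glycosylation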
FAS TE block = blocks the thioesterase domain of human fatty acid synthase; hit rate 0.67% among 360,000; AID 602261; inhibition, % at 15 µM; recombinant FAS-TE, OMFH fluorogenic substrate, fluorescence endpoint; P49327;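 active = compounds whose normalised, plate-corrected inhibition of enzyme fluorescence in the single-dose primary screen is 50% or more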
ADAM17 inh = ADAM17 inhibition, QFRET primary screen. inhibition, % at 6.95 µM. AID 720648. hit rate 0.83% among 370,000. P78536. recombinant ADAM17, EDANS/DABCYL FRET peptide cleavage;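 active = inhibition above the mean of compounds lying between control limits plus 3 SD, set per campaign, cut at about 8.5% in these data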
ADAM10 counter = ADAM10 inhibition, counter-screen for ADAM17 exosite hits; inhibition, % at 6.95 µM; hit rate 47% among 2,900; shares compounds with ADAM17 inh; recombinant ADAM10, EDANS/DABCYL FRET peptide cleavage, 3 h;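 active = mean inhibition over the triplicate runs exceeds the activity threshold set in the earlier primary screen, cut at about 20% in these data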
ADAM17 confirm = confirmation of inhibitors of human ADAM17. shares compounds with ADAM17 inh. recombinant ADAM17, EDANS/DABCYL QFRET peptide cleavage. inhibition, % at 6.95 µM. hit rate 65% among 2,900;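 active = mean inhibition across replicates above the hit cutoff set in the primary screen, cut at about 8.5% in these data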
Of the large screens only hits and unclear results are named; the others gave an inactive call (follow-up assays come after a bar, where shown).

C=CCn1c(Cc2cccs2)nnc1SCC(=O)Nc1ccc(OC)c(OC)c1	none
COc1cc([N+](=O)[O-])cc(/C=N/NC(=O)C(O)(c2ccccc2)c2ccccc2)c1O	none
CC(C)=CCc1c2c(c3occ(-c4ccc(O)cc4)c(=O)c3c1O)C=CC(C)(C)O2	NR3A LBD binder 25, ADAM17 inh 9.5 | ADAM10 counter 21 | ADAM17 confirm 15
COc1ccc([N+](=O)[O-])cc1NC(=O)C(C)N(C)Cc1ccc(Br)cc1 (stereo not given)	none
O=C(CSc1nnc(CNC(=O)c2ccc(F)cc2)o1)NCc1ccccc1Cl	none
COc1ccc(C(=O)Nn2c(C)nc3ccccc3c2=O)cc1	none
Clc1ccccc1Sc1cnc2ccccc2n1	ADAM17 inh 8.8 | ADAM10 counter inactive | ADAM17 confirm inactive
O=c1[nH][nH]c2c1[C@@H](c1ccc(F)cc1)O[C@H](CCc1ccccc1)C2	none (no result: NR3A LBD binder)
O=C(NCC1CCN(C(=O)C(=O)c2cc3ccccc3o2)CC1)c1cc(C(F)(F)F)cc(C(F)(F)F)c1	none (no result: NR3A LBD binder, aDG glyco up, FAS TE block)
COc1ccccc1C1N(c2ccc(Cl)cc2)C(=O)C2CCCN21 (stereo not given)	ADAM17 inh 9.8 | ADAM10 counter inactive | ADAM17 confirm inactive
O=C(O)c1ccccc1NN=C1CCCCC1	none
CC(C)C(C(=O)NCc1ccco1)N(C(=O)CNS(=O)(=O)c1ccccc1)C1CCCC1 (stereo not given)	ADAM17 inh 10 | ADAM10 counter inactive | ADAM17 confirm inactive
CCn1c(=S)sc2c(=O)n(-c3ccccc3)c(SC)nc21	none
CC(=O)Nc1ccc(NC(=O)c2ccc(S(=O)(=O)N(C)c3ccccc3)cc2)cc1	none
O=C(O)[C@H](CO)Nc1ncnc2sc3c(c12)CCC3	none
CCc1ccc(NC(=O)COC(=O)/C=C/c2ccco2)cc1	ADAM17 inh 11 | ADAM10 counter inactive | ADAM17 confirm inactive
O=C(CCNS(=O)(=O)c1ccccc1C(F)(F)F)NCCCSc1ccccc1	ADAM17 inh 8.7 | ADAM10 counter inactive | ADAM17 confirm 10
Cc1ccc(S(=O)(=O)N2CCN(CCc3ccccc3)CC2)c(C)c1	none
CCCOc1ccc(CC(=O)NNC(=S)Nc2ccccc2)cc1Br	NR3A LBD binder 19, ADAM17 inh 12 | ADAM10 counter inactive | ADAM17 confirm inactive
CC(=O)NC(=S)Nc1ccc(-c2nc3ccc(C)cc3s2)cc1	none
CCOC(=O)c1c(C)[nH]c(C)c1S(=O)(=O)NCCc1sccc1C	ADAM17 inh 9.0 | ADAM10 counter inactive | ADAM17 confirm inactive
O=C(CSc1nc2ccccc2[nH]1)N1c2ccccc2Sc2ccccc21	ADAM17 inh 12 | ADAM10 counter 24 | ADAM17 confirm 14
Cc1ccc(NC(=O)CSc2nnc(-c3cccnc3)o2)c(C)c1	none
O=C(CCNS(=O)(=O)c1ccccc1C(F)(F)F)N1CCN(C(c2ccccc2)c2ccccc2)CC1	ADAM17 inh 8.9 | ADAM10 counter 30 | ADAM17 confirm 18
CC(Oc1ccc(Cl)cc1Cl)c1ccnc(N)n1 (stereo not given)	ADAM17 inh 9.2 | ADAM10 counter inactive | ADAM17 confirm inactive
CCOC(=O)C1=NOC(CNC(=O)C2=NOC(CNC(=O)c3c(-c4ccccc4Cl)noc3C)C2)C1 (stereo not given)	none
CC(Oc1ccc(Cl)cc1)c1ccnn1S(=O)(=O)c1ccccc1 (stereo not given)	ADAM17 inh 8.9 | ADAM10 counter inactive | ADAM17 confirm 15
CCN(CC)C1Oc2cc3c(cc2C(c2cc(OC)c(OC)c(OC)c2)C1C)OCO3 (stereo not given)	ADAM17 inh 9.9 | ADAM10 counter inactive | ADAM17 confirm 9.9
Cc1cc(C)nc(NC(=O)CSc2nc3ccccc3s2)n1	none
CN(c1cccc(NC(=O)CN(c2cccc(Cl)c2)S(=O)(=O)c2ccc(Cl)cc2)c1)S(C)(=O)=O	ADAM17 inh 11 | ADAM10 counter 31 | ADAM17 confirm 16
COc1ccc(OCc2nnc(SCC(=O)Nc3ccc(C)cc3)o2)cc1	none
CC(C)CC1NC(=O)c2ccc(Cl)cc2-n2c1nc1cc(F)ccc1c2=O (stereo not given)	ADAM17 inh 11 (no result: NR3A LBD binder, aDG glyco up, FAS TE block) | ADAM10 counter 21 | ADAM17 confirm 12
CC(C)Cn1cnc2c(Sc3c([N+](=O)[O-])ncn3C)nc(N)nc21	ADAM17 inh 9.4 | ADAM10 counter inactive | ADAM17 confirm inactive
c1ccc(Cc2cnc(N3CCN(Cc4ccc5c(c4)OCCO5)CC3)nc2)cc1	ADAM17 inh 11 (no result: NR3A LBD binder, aDG glyco up, FAS TE block) | ADAM10 counter inactive | ADAM17 confirm inactive
O=C1Nc2ccccc2-n2nnnc2C1N1CCN(c2ccc(C(F)(F)F)cc2[N+](=O)[O-])CC1 (stereo not given)	ADAM17 inh 8.6 (no result: NR3A LBD binder, FAS TE block) | ADAM10 counter 32 | ADAM17 confirm 18
CCOC(=O)c1c(NC(=O)CSc2c[nH]c3ccccc23)sc2c1CCC2	ADAM17 inh 9.8 | ADAM10 counter 34 | ADAM17 confirm 21
c1ccc(-n2c(SCc3cccc4ccccc34)nnc2-c2ccccn2)cc1	ADAM17 inh 9.2 (no result: NR3A LBD binder, aDG glyco up, FAS TE block) | ADAM10 counter inactive | ADAM17 confirm 12
NC(=S)N=Nc1c(O)n(CC(=O)Nc2ccccc2)c2ccccc12	none
Cc1ccc(CN(C)C(=O)CN2C(=O)NC(c3ccccc3)(c3ccccc3)C2=O)c(C)c1	ADAM17 inh 9.1 | ADAM10 counter 31 | ADAM17 confirm 13
Cc1ccc(-n2c(SCC(=O)N3CCN(c4ccccn4)CC3)nnc2N2CCCC2)cc1	none
CCNC(=S)N/N=C/c1cn(Cc2ccccc2F)c2ccccc12	ADAM17 inh 9.1 | ADAM10 counter inactive | ADAM17 confirm 20
O=C(COC(=O)c1ccccc1NC(=O)c1ccco1)NCC1CCCCC1	none
COc1cc(SC)ccc1C(=O)NCc1ccccc1	none
O=C(NCC1COc2ccccc2O1)c1cccc(S(=O)(=O)N2CCCCC2)c1 (stereo not given)	none
Cc1ccc(NC(=S)NC(=O)c2c(-c3ccccc3Cl)noc2C)cc1	ADAM17 inh 10.0 | ADAM10 counter 26 | ADAM17 confirm 14
O=c1cc(-c2ccc(O)cc2)oc2c([C@@H]3O[C@H](CO)[C@@H](O)[C@H](O)[C@H]3O)c(O)c([C@@H]3O[C@H](CO)[C@@H](O)[C@H](O)[C@H]3O)c(O)c12	none
CCOC(=O)c1c(NC(=O)CSc2c[nH]c3ccccc23)sc2c1CCCC2	ADAM17 inh 9.7 | ADAM10 counter 24 | ADAM17 confirm 17
